In PubChem BioAssay AID1851 (National Center for Advancing Translational Sciences (NCATS), 2009):
The campaign covered roughly 16,000 compounds. About 2,600 (16%) were called active. Roughly 20% stayed inconclusive and do not appear here. Calls come from the whole dose curve; as a rule, active = well fitted curve in the direction sought with a large enough effect; inconclusive = small, poorly fitted or top-dose-only effect, or effect the other way; inactive = no such curve, though single readings can be large or run the other way. Not all results are given here.
% is set by controls: 0 for no effect and ±100 for the full control effect.

These compounds were tested against Cytochrome P450 2D6 (Homo sapiens) (UniProt P10635) (assay: Cytochrome panel assay with activity outcomes). Details: recombinant CYP, pro-luciferin dealkylation, luminescence, p450-cyp2d6; series mostly up to 57.1 µM.
Sequence of Cytochrome P450 2D6 (Homo sapiens) (P10635 whole entry, looked up): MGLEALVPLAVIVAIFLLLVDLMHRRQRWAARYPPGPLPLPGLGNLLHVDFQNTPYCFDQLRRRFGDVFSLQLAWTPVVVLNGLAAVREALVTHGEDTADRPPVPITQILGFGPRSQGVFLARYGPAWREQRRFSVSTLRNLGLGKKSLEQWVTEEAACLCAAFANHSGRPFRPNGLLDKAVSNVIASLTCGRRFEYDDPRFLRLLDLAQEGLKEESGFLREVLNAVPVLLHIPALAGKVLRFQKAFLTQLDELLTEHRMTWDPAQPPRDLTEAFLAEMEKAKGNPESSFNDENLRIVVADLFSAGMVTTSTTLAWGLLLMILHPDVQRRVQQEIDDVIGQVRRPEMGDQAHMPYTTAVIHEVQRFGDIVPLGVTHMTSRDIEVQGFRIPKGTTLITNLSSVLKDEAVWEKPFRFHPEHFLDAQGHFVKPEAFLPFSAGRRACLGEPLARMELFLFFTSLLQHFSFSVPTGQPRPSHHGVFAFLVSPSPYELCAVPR
In the case of `O=C1c2ccccc2-c2ccc(N(Cc3ccc(Br)cc3)Cc3ccc(Br)cc3)cc21`, the activity, negative = inhibition is reported as -1.8% [at 11.4 µM] (inactive). In the case of `N#Cc1c(N2CCN(C(=O)c3ccccc3Cl)CC2)nc(-c2ccccc2)c2c1CCCC2`, the AC50 is reported as “inactive”. In the case of `C[C@@H]1Oc2ccc(C(=O)C[C@@H](C(=O)O)c3ccc4c(c3)OCO4)cc2O1`, the activity, negative = inhibition is reported as -15.2% [at 11.4 µM] (inactive). `Cn1cccc1C(=O)N1CCC2(CC1)CN(C(c1ccccc1)c1ccccc1)C2` was tested, and the AC50 was 3.16 µM (active). For `CC[N+](CC)(CC)CC(=O)Nc1c(C)cccc1C`, the AC50 was “inactive”. In the case of `O=C1[C@H]2[C@H]3[C@H](O)[C@H](O)C/C(=N/OCc4ccccc4)[C@H]3CC[C@@H]2C(=O)N1Cc1ccc2c(c1)OCO2`, the activity, negative = inhibition is reported as -14.6% [at 11.4 µM] (inactive). `CN(C)c1ncc2nc(-c3ccccc3)c(=O)n(C)c2n1` was tested, and the AC50 was “inactive”. With `CN(C)CCCNC(=O)c1cc2c3ccccc3n(C)c2s1` the AC50 was “inactive”. For `COc1ccc(-c2nc(-c3ccccc3)c(-c3cc([N+](=O)[O-])ccc3C)[nH]2)cc1O`, the AC50 was 28.2 µM (active). For `O=C(c1cccc(F)c1)N1CCC[C@@]2(CCN(c3cccc(-c4ccccc4)c3)C2)C1`, the AC50 was “inactive”. For `O=C(O)c1nc(-c2ccccc2)[nH]c1C(=O)O`, the activity, negative = inhibition was -20.9% [at 11.4 µM] (inactive). With `CC(C)(C)NC(=O)C(=O)N/N=C/c1ccc(Br)cc1` the AC50 was “inactive”. In the case of `CCOC(=O)c1ccc(NC(=O)C2(c3ccc(OC)cc3)CCOCC2)cc1`, the AC50 is reported as “inactive”. For `CCOC(=O)CC(NC(=O)c1ccc(C)cc1)c1ccc(C)cc1` (stereo unspecified), the AC50 was “inactive”. `COc1ccc(-n2c(=O)c(-c3ccc(F)c(F)c3)nc3cncnc32)cc1` was tested, and the AC50 was “inactive”. For `C/C(=N\Nc1nc(N)cc(Cl)n1)c1cccc([N+](=O)[O-])c1`, the AC50 was “inactive”. With `Cc1oc(-c2cccs2)[n+]([O-])c1C` the AC50 was “inactive”. With `CCn1c(SCC(=O)Nc2sc3c(c2C#N)CCC(C(C)(C)C)C3)nnc1-c1ccco1` (stereo unspecified) the AC50 was “inactive”. For `CC1(C)OC(=O)C(=CNc2cccc(O)c2)C(=O)O1`, the AC50 was “inactive”. In the case of `CC(=O)Nc1sc2c(c1C(N)=O)CCCC2`, the AC50 is reported as “inactive”. In the case of `CN(Cc1ccco1)c1nc(-c2ccc3c(c2)OCO3)nc2ccccc12`, the AC50 is reported as 10 µM (active). `Clc1ccccc1-c1cncnc1NCc1cccs1` was tested, and the AC50 was 10 µM (active). `COc1ccccc1N/C(=N/S(=O)(=O)c1ccc(C)cc1)c1ccc(Cl)cc1` was tested, and the AC50 was “inactive”. With `C=CCNC(=S)N1CCN(c2ncc3c(=O)c(C(=O)O)cn(CC)c3n2)CC1` the AC50 was “inactive”. `CCOC(=O)N1CCN(C(=O)c2cc(-c3ccc(F)cc3)[nH]c2C)CC1` was tested, and the AC50 was “inactive”. In the case of `CCOc1ccccc1-n1nnnc1SCC(=O)Nc1cc(C)on1`, the AC50 is reported as “inactive”. With `N#C/C(=C\Nc1ccccn1)C(=O)c1ccco1` the activity, negative = inhibition was -1.48% [at 11.4 µM] (inactive). `C=C1CCO[C@@]2([C@H](O)[C@@](C)(O)CO)NC(=O)[C@]1(O)NC2=O` was tested, and the activity, negative = inhibition was 9.37% [at 11.4 µM] (inactive). For `CC(C)(S)[C@H](N)C(=O)O`, the activity, negative = inhibition was 14.1% [at 11.4 µM] (inactive). `CCC(CC)C(=O)Nc1cccc(/C(C)=N\NC(=O)c2ccc(C)s2)c1` was tested, and the AC50 was “inactive”. In the case of `COC(=O)C/C=C1\c2ccccc2[C@H](OC)[C@H]1C`, the activity, negative = inhibition is reported as 5.25% [at 11.4 µM] (inactive). For `COc1ccc(C(Cl)=C(c2ccc(OC)cc2)c2ccc(OC)cc2)cc1`, the AC50 was “inactive”. In the case of `Cc1cc(NC(=O)c2ccccc2Cl)c(C(C)C)cc1O`, the AC50 is reported as “inactive”. With `Cc1cc2c(ncn2Cc2ccccc2)c([N+](=O)[O-])c1C` the AC50 was “inactive”. `CCCN[C@@H](C)C(=O)Nc1ccccc1C` was tested, and the AC50 was “inactive”. For `CC(C)NC(=O)N1CC2(CCN(C(=O)c3cc(C(F)(F)F)cc(C(F)(F)F)c3)CC2)C1`, the AC50 was 0.251 µM (active). With `O=C(Nc1ccccc1N1CCOCC1)c1cnccn1` the AC50 was “inactive”. With `CCCCCCCCN1C(=O)N(C)C(N(O)C(=O)NC)C1(C)C` (stereo unspecified) the AC50 was “inactive”. In the case of `Cc1ccc(S(=O)(=O)N2CCC(C(=O)NCCCOC(C)C)CC2)cc1`, the AC50 is reported as “inactive”. `CCCN[C@@H](C)C(=O)Nc1c(C)csc1C(=O)OC` was tested, and the AC50 was “inactive”. In the case of `CCCCCn1c(CN2CCCCC2C)nc2c1c(=O)n(C)c(=O)n2C` (stereo unspecified), the AC50 is reported as 14.1 µM (active). In the case of `Cc1ccc([C@@]2(C)CC/C(=N/N=C3\CC[C@](C)(c4ccc(C)c(C)c4)c4cc(C)c(C)cc43)c3cc(C)c(C)cc32)cc1C`, the activity, negative = inhibition is reported as -2.73% [at 11.4 µM] (inactive). With `N[C@@H](C(=O)O)c1ccc(C(=O)O)cc1` the AC50 was “inactive”. For `CCNc1ncc2nc(-c3cccs3)c(=O)n(Cc3cccs3)c2n1`, the AC50 was “inactive”. For `N[C@H](CCC(=O)NCS(=O)(=O)O)C(=O)O`, the AC50 was “inactive”. `CCOc1ccc(-c2nn(-c3ccccc3)cc2/C=C(\C#N)S(=O)(=O)c2ccccc2)cc1C` was tested, and the AC50 was “inactive”. `COc1ccc(C[N+](C)(C)N)cc1OC` was tested, and the activity, negative = inhibition was 0.726% [at 11.4 µM] (inactive). With `O=C(Nc1ccc2c(c1)nc1n2CCN(C2CCCCC2)C1)NC1CCCCC1` the AC50 was 12.6 µM (active). For `CCc1cc[n+](-c2nc3ccccc3nc2C(=C=[N-])C#N)cc1`, the AC50 was “inactive”. In the case of `CCC(c1nnnn1CC1CCCO1)N(CCN1CCOCC1)Cc1cc2cc(C)ccc2[nH]c1=O` (stereo unspecified), the AC50 is reported as “inactive”. In the case of `Cn1cccc1C(=O)N1CCC2(CC1)CCN(C(c1ccccc1)c1ccccc1)CC2`, the AC50 is reported as “inactive”. In the case of `COC(=O)c1c(NC(C)=O)sc(Cc2ccccc2)c1C`, the AC50 is reported as 25.1 µM (active). In the case of `C[C@H](C(=O)c1ccncc1)c1ccccn1`, the activity, negative = inhibition is reported as -3.93% [at 11.4 µM] (inactive). In the case of `CN1CCc2c(c3ccccc3n2C)C1`, the AC50 is reported as 12.6 µM (active). For `COc1ccc(C(=O)NC(=S)NC(C)C)cc1Br`, the AC50 was “inactive”. `Clc1ccc(CN2CCCN(Cc3ccc(Cl)cc3)C2c2cc3ccccc3c3ccccc23)cc1` was tested, and the AC50 was 0.2 µM (active). In the case of `COc1cccc([C@H](O)Cn2cc(-c3cccc(CON=C(C)C)c3)nn2)c1`, the activity, negative = inhibition is reported as -1.23% [at 11.4 µM] (inactive). `COc1cc(NC(=O)c2ccccc2)c(OC)cc1NC(=O)CN1CCN(c2ccccn2)CC1` was tested, and the AC50 was “inactive”. `Cc1cc(C(F)(F)F)nn1CC(=O)Nc1cccnc1` was tested, and the AC50 was 12.6 µM (active). `COc1cccc(-c2nccc(NCc3ccc(OC)cc3OC)n2)c1` was tested, and the AC50 was 12.6 µM (active). With `Cn1cccc1C(=O)N1CCC2(CC1)CN(c1cccc(-c3ccccc3)c1)C2` the AC50 was “inactive”. For `COC(=O)N1CCC2(CCN(C(=O)NC(C)C)CC2)CC1`, the AC50 was “inactive”. With `Cc1nc(S(=O)(=O)N2CCOCC2)c(C#N)c(C)c1Cl` the AC50 was “inactive”. In the case of `COC(=O)[C@@H]1C[C@H]1[C@@H](NC(=O)c1ccccc1)c1ccccc1`, the AC50 is reported as “inactive”. In the case of `CSc1nsc(/C=C/Nc2ccc(Cl)cc2)c1C#N`, the AC50 is reported as “inactive”. For `CN(C)c1ccc(-c2ccc3ncnc(N4CCNCC4)c3c2)cc1`, the AC50 was 12.6 µM (active).
